# Laboratory results taken from the supplement of paper PMC8728848.
# Shown is part of a subset that was picked to be rich in the strongest signals.
# B1: PX14375D-bvu-513-34-513 (Bacteroides vulgatus) (protein)
# chain: TEDTFWKDETDFNLALTSCYTPLKNALNGGYYGTRGVMLRIARADEVDFRNDISDVYTVNRFTNSNTNSLTQGMFYQFYNALYRTNSIMQKLEEKKEQFSTDFQNSVKGECLFIRGFYLFQLAKEFKDAPLRLTASQSPSTFPLAKSSQADIWAQAKEDLKTAASLLPITNKIGKPTQGAAYAALGKIYVYEENWQEAINVLEPLTQNPYTYKLVEDFNWNFDDTHENNAESIFELLIEDVGGTDLWGDGENINSTQSNTRPKEYAAAEVGGWYEANPTQQIMDIFWKEKDKDGNFDYRARCSVAWDYEGCTYYQRPFREVFAQDKWKTYWILKYQNWKTQKDEPAPPKSFINERAIRYADVLLMLAEAYMNKGALDTSIGYINQIRRRANLNDYSGPITKEGVFEDLVHQRAIEFFVEGERFYDLRRWGLLEQTLKTCDDTRYKNYQTGKSDNINKFNYFPIPAKELDTNPLCTPSEGW
# Tests used:
# Experiment in all cases: glycan array binding signal (z-score within array); higher = stronger binding
# Conditions in all cases: glycan notation: IUPAC condensed, linker removed
# Fuc(a1-2)Gal = target: Fuc(a1-2)Gal
# Summary of the method: (§1)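 The Consortium for Functional Glycomics database supplied 3228 glycan arrays, of which those lacking an available protein sequence were dropped. The binding signal, a within-array Z-score, was averaged across arrays of the same protein sequence and across linkers. Negative scores can be read as non-binding.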
# Fuc(a1-2)Gal(b1-3)GlcNAc = target: Fuc(a1-2)Gal(b1-3)GlcNAc
# Summary of the method: as §1
# [1] = target: Fuc(a1-2)Gal(b1-3)GlcNAc(b1-2)Man(a1-3)[Fuc(a1-2)Gal(b1-3)GlcNAc(b1-2)Man(a1-6)]Man(b1-4)GlcNAc(b1-4)GlcNAc
# Summary of the method: as §1
# [2] = target: Fuc(a1-2)Gal(b1-3)GlcNAc(b1-2)Man(a1-3)[Fuc(a1-2)Gal(b1-3)GlcNAc(b1-2)Man(a1-6)]Man(b1-4)GlcNAc(b1-4)[Fuc(a1-6)]GlcNAc
# Summary of the method: as §1
# [3] = target: Fuc(a1-2)Gal(b1-3)GlcNAc(b1-3)GalNAc
# Summary of the method: as §1
# [4] = target: Fuc(a1-2)Gal(b1-3)[Fuc(a1-4)]GlcNAc(b1-2)Man(a1-3)[Fuc(a1-2)Gal(b1-3)[Fuc(a1-4)]GlcNAc(b1-2)Man(a1-6)]Man(b1-4)GlcNAc(b1-4)[Fuc(a1-6)]GlcNAc(b1-4)[Fuc(a1-6)]GlcNAc
# Summary of the method: as §1
# Fuc(a1-2)Gal(b1-4)GlcNAc = target: Fuc(a1-2)Gal(b1-4)GlcNAc
# Summary of the method: as §1
# [5] = target: Fuc(a1-2)Gal(b1-4)[Fuc(a1-3)]GlcNAc(b1-2)Man(a1-3)[Fuc(a1-2)Gal(b1-4)[Fuc(a1-3)]GlcNAc(b1-2)Man(a1-6)]Man(b1-4)GlcNAc(b1-4)[Fuc(a1-6)]GlcNAc
# Summary of the method: as §1
# Fuc(a1-2)Gal6S(b1-4)Glc = target: Fuc(a1-2)Gal6S(b1-4)Glc
# Summary of the method: as §1
# [6] = target: Fuc(a1-2)[Gal(a1-3)]Gal(b1-3)GlcNAc(b1-3)GalNAc
# Summary of the method: as §1
# [7] = target: Fuc(a1-2)[Gal(a1-4)]Gal(b1-4)GlcNAc
# Summary of the method: as §1
# [8] = target: Fuc(a1-3)[Gal(b1-4)]GlcNAc(b1-2)Man
# Summary of the method: as §1
# [9] = target: Fuc(a1-3)[Gal(b1-4)]GlcNAc(b1-2)Man(a1-3)[Fuc(a1-3)[Gal(b1-4)]GlcNAc(b1-2)Man(a1-6)]Man(b1-4)GlcNAc(b1-4)GlcNAc
# Summary of the method: as §1
# [10] = target: Fuc(a1-3)[Gal(b1-4)]GlcNAc(b1-6)GalNAc
# Summary of the method: as §1
# [11] = target: Gal(a1-3)Gal(b1-3)GlcNAc(b1-2)Man
# Summary of the method: as §1
# [12] = target: Gal(a1-3)Gal(b1-4)GlcNAc(b1-6)GalNAc
# Summary of the method: as §1
# [13] = target: Gal(a1-3)[Gal(a1-4)]Gal(b1-4)GlcNAc
# Summary of the method: as §1
# Gal(a1-4)Gal(b1-4)GlcNAc = target: Gal(a1-4)Gal(b1-4)GlcNAc
# Summary of the method: as §1
# Gal(b1-2)Gal = target: Gal(b1-2)Gal
# Summary of the method: as §1
# Gal(b1-4)GlcNAc = target: Gal(b1-4)GlcNAc
# Summary of the method: as §1
# [14] = target: Gal(b1-4)GlcNAc(b1-3)Gal(b1-4)Glc
# Summary of the method: as §1
# [15] = target: Gal(b1-4)GlcNAc(b1-3)Gal(b1-4)GlcNAc(b1-2)Man(a1-3)[Gal(b1-4)GlcNAc(b1-3)Gal(b1-4)GlcNAc(b1-2)Man(a1-6)]Man(b1-4)GlcNAc(b1-4)GlcNAc
# Summary of the method: as §1
# GalNAc(b1-3)Gal = target: GalNAc(b1-3)Gal
# Summary of the method: as §1
# [16] = target: GalNAc(b1-3)Gal(a1-4)Gal(b1-4)GlcNAc(b1-3)Gal(b1-4)Glc
# Summary of the method: as §1
# Glc(b1-4)Glc = target: Glc(b1-4)Glc
# Summary of the method: as §1
# [17] = target: GlcA3S(b1-3)Gal(b1-4)GlcNAc(b1-3)Gal(b1-4)Glc
# Summary of the method: as §1
# [18] = target: GlcNAc(b1-2)[GlcNAc(b1-4)]Man(a1-3)[GlcNAc(b1-4)][GlcNAc(b1-2)Man(a1-6)]Man(b1-4)GlcNAc(b1-4)GlcNAc
# Summary of the method: as §1
# GlcNAc(b1-3)Gal(b1-4)Glc = target: GlcNAc(b1-3)Gal(b1-4)Glc
# Summary of the method: as §1
# [19] = target: GlcNAc(b1-3)Gal(b1-4)GlcNAc(b1-2)Man(a1-3)[GlcNAc(b1-3)Gal(b1-4)GlcNAc(b1-2)Man(a1-6)]Man(b1-4)GlcNAc(b1-4)[Fuc(a1-6)]GlcNAc
# Summary of the method: as §1
# [20] = target: GlcNAc(b1-3)Gal(b1-4)GlcNAc(b1-3)Gal(b1-4)GlcNAc(b1-2)Man(a1-3)[GlcNAc(b1-3)Gal(b1-4)GlcNAc(b1-3)Gal(b1-4)GlcNAc(b1-2)Man(a1-6)]Man(b1-4)GlcNAc(b1-4)[Fuc(a1-6)]GlcNAc
# Summary of the method: as §1
# [21] = target: GlcNAc(b1-3)Gal(b1-4)GlcNAc(b1-3)Gal(b1-4)GlcNAc(b1-3)Gal(b1-4)GlcNAc(b1-2)[GlcNAc(b1-3)Gal(b1-4)GlcNAc(b1-3)Gal(b1-4)GlcNAc(b1-3)Gal(b1-4)GlcNAc(b1-6)]Man(a1-6)[GlcNAc(b1-3)Gal(b1-4)GlcNAc(b1-3)Gal(b1-4)GlcNAc(b1-3)Gal(b1-4)GlcNAc(b1-2)Man(a1-3)]Man(b1-4)GlcNAc(b1-4)[Fuc(a1-6)]GlcNAc
# Summary of the method: as §1
# Man(a1-2)Man(a1-3)Man = target: Man(a1-2)Man(a1-3)Man
# Summary of the method: as §1
# [22] = target: Man(a1-3)[Man(a1-6)]Man(b1-4)GlcNAc(b1-4)GlcNAc
# Summary of the method: as §1
# [23] = target: Neu5Ac(a2-3)Gal(b1-3)GlcNAc(b1-3)GalNAc
# Summary of the method: as §1
# [24] = target: Neu5Ac(a2-3)Gal(b1-3)[Fuc(a1-4)]GlcNAc
# Summary of the method: as §1
# [25] = target: Neu5Ac(a2-3)Gal(b1-4)GlcNAc(b1-2)Man(a1-3)[Neu5Ac(a2-3)Gal(b1-4)GlcNAc(b1-2)Man(a1-6)]Man(b1-4)GlcNAc(b1-4)[Fuc(a1-6)]GlcNAc
# Summary of the method: as §1
# [26] = target: Neu5Ac(a2-3)Gal(b1-4)[Fuc(a1-3)]GlcNAc(b1-3)GalNAc
# Summary of the method: as §1
# [27] = target: Neu5Ac(a2-6)Gal(b1-4)GlcNAc(b1-2)Man
# Summary of the method: as §1
# [28] = target: Neu5Ac(a2-6)Gal(b1-4)GlcNAc(b1-2)Man(a1-3)[GlcNAc(b1-2)Man(a1-6)]Man(b1-4)GlcNAc(b1-4)GlcNAc
# Summary of the method: as §1
# [29] = target: Neu5Ac(a2-6)Gal(b1-4)GlcNAc(b1-2)Man(a1-3)[Neu5Ac(a2-6)Gal(b1-4)GlcNAc(b1-2)Man(a1-6)]Man(b1-4)GlcNAc(b1-4)GlcNAc
# Summary of the method: as §1
# [30] = target: Neu5Ac(a2-6)Gal(b1-4)GlcNAc(b1-2)Man(a1-6)Man(b1-4)GlcNAc(b1-4)GlcNAc
# Summary of the method: as §1
# [31] = target: Neu5Ac(a2-6)GlcNAc(b1-4)GlcNAc(b1-4)GlcNAc
# Summary of the method: as §1
# [32] = target: Neu5Ac(a2-8)Neu5Gc(a2-3)Gal(b1-4)GlcNAc
# Summary of the method: as §1
# Neu5Gc(a2-3)Gal(b1-4)Glc = target: Neu5Gc(a2-3)Gal(b1-4)Glc
# Summary of the method: as §1
# Neu5Gc(a2-6)GalNAc = target: Neu5Gc(a2-6)GalNAc
# Summary of the method: as §1
# [33] = target: Neu5Gc(a2-8)Neu5Gc(a2-3)Gal(b1-4)GlcNAc(b1-3)Gal(b1-4)GlcNAc
# Summary of the method: as §1
binder,measurement,setting,value
B1,glycan array binding signal (z-score),Fuc(a1-2)Gal,0.373
same,glycan array binding signal (z-score),Fuc(a1-2)Gal(b1-3)GlcNAc,-0.892
same,glycan array binding signal (z-score),[1],1.56
same,glycan array binding signal (z-score),[2],0.425
same,glycan array binding signal (z-score),[3],-0.35
same,glycan array binding signal (z-score),[4],2.03
same,glycan array binding signal (z-score),Fuc(a1-2)Gal(b1-4)GlcNAc,0.501
same,glycan array binding signal (z-score),[5],1.81
same,glycan array binding signal (z-score),Fuc(a1-2)Gal6S(b1-4)Glc,-0.059
same,glycan array binding signal (z-score),[6],-0.366
same,glycan array binding signal (z-score),[7],-0.107
same,glycan array binding signal (z-score),[8],2.96
same,glycan array binding signal (z-score),[9],-0.56
same,glycan array binding signal (z-score),[10],0.851
same,glycan array binding signal (z-score),[11],-0.81
same,glycan array binding signal (z-score),[12],0.081
same,glycan array binding signal (z-score),[13],2.92
same,glycan array binding signal (z-score),Gal(a1-4)Gal(b1-4)GlcNAc,0.227
same,glycan array binding signal (z-score),Gal(b1-2)Gal,-0.667
same,glycan array binding signal (z-score),Gal(b1-4)GlcNAc,0.126
same,glycan array binding signal (z-score),[14],-0.017
same,glycan array binding signal (z-score),[15],1.87
same,glycan array binding signal (z-score),GalNAc(b1-3)Gal,-0.306
same,glycan array binding signal (z-score),[16],0.403
same,glycan array binding signal (z-score),Glc(b1-4)Glc,0.371
same,glycan array binding signal (z-score),[17],-0.213
same,glycan array binding signal (z-score),[18],-0.188
same,glycan array binding signal (z-score),GlcNAc(b1-3)Gal(b1-4)Glc,-0.384
same,glycan array binding signal (z-score),[19],1.56
same,glycan array binding signal (z-score),[20],1.62
same,glycan array binding signal (z-score),[21],2.65
same,glycan array binding signal (z-score),Man(a1-2)Man(a1-3)Man,-1
same,glycan array binding signal (z-score),[22],0.478
same,glycan array binding signal (z-score),[23],-0.439
same,glycan array binding signal (z-score),[24],1.67
same,glycan array binding signal (z-score),[25],-0.211
same,glycan array binding signal (z-score),[26],1.33
same,glycan array binding signal (z-score),[27],-0.379
same,glycan array binding signal (z-score),[28],-0.096
same,glycan array binding signal (z-score),[29],-0.145
same,glycan array binding signal (z-score),[30],0.342
same,glycan array binding signal (z-score),[31],0.337
same,glycan array binding signal (z-score),[32],18.8
same,glycan array binding signal (z-score),Neu5Gc(a2-3)Gal(b1-4)Glc,-0.166
same,glycan array binding signal (z-score),Neu5Gc(a2-6)GalNAc,-0.168
same,glycan array binding signal (z-score),[33],-0.969
